This passage reports growth results from PubChem BioAssay (NCI).

What all share (assay): NCI-60 one-dose screen, 48 h (100 = growth as untreated, 0 = no growth, -100 = all killed)
Conditions in all cases: 10 µM unless noted

Assay [1] deals with HCT-15 colon.
Assay [2] deals with SNB-75 CNS.
The test system of assay [3] is SNB-19 CNS.
The test system of assay [4] is U251 CNS.
Assay [5] relates to PC-3 prostate.
Assay [6] has as its system SK-MEL-5 melanoma.
The subject of assay [7] is UACC-62 melanoma.
For assay [8], the system named is LOX IMVI melanoma.
In assay [9] the test system is SK-MEL-28 melanoma.
In assay [10] the test system is SK-MEL-2 melanoma.
Assay [11] relates to EKVX NSCLC.
Assay [12] has as its system SN12C renal.
The subject of assay [13] is UO-31 renal.
Assay [14] deals with TK-10 renal.
The test system of assay [15] is ACHN renal.
For assay [16], the system named is CAKI-1 renal.
Assay [17] concerns A498 renal.
Assay [18] deals with CCRF-CEM leukemia.
The test system of assay [19] is MOLT-4 leukemia.

The panel holds about 83,000 compounds, 20% with a hit somewhere; the sample as a whole holds those more often.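 Each cell line was grown in a 96-well plate and treated with one concentration of compound for 48 hours. Values below 10 were considered active.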 Values without a mark were called inactive. Active and inactive are the calls of the source.

`[2H]C([2H])([2H])Oc1ccc(/C=C/C(=O)/C=C(O)/C=C/c2ccc(OC([2H])([2H])[2H])c(OC([2H])([2H])[2H])c2)cc1OC([2H])([2H])[2H]`: the growth is 14.3% in [1]; 45.7% in assay [2]; 39.2% in assay [3]; 19.5% in assay [4]; 32.6% in [5]; 11.6% in [6]. Also, the growth was 52% in [7]; 14.5% in [8]; 87.4% in assay [9]; 86.3% in assay [10]; 53.1% in assay [11]; 28.3% in assay [12]. Also, the growth was 11.4% in assay [13]; 54.4% in assay [14]; 40.2% in assay [15]; 41.3% in assay [16]; 116% in assay [17]; 22.3% in assay [18]. For the same compound, in assay [19], the growth was 60.6%.
Take `CCOC(=O)/C(=C\c1ccccc1Cl)P(=O)(OCC)OCC`: the growth was 34.4% in assay [1]; 51% in assay [2]; 84.8% in assay [3]; 66.3% in assay [4]; 45.8% in assay [5]; 79.5% in assay [6]. In addition, the growth is 56.7% in assay [7]; 0.286% (active) in assay [8]; 65.2% in assay [9]; 68.1% in [10]; 73.1% in assay [11]; 68% in assay [12]. The growth in assay [13] is 53.9%; in assay [14], 75.5%; in [15] it was 52.8%; in assay [16] it was 75%; in assay [17], 103%; in assay [18] it was 19.5%. For the same compound, the growth in [19] is 25.1%.
As to `Cc1ccc(-c2nn(CC(=O)N3CCOCC3)c(N)c2C#N)cc1`, the growth in assay [1] was 105%; in assay [2] it was 89.4%; in [3], 97.4%; in assay [4], 99.4%; in assay [5], 100%; in [7] it was 93.1%. For the same compound, the growth in assay [8] was 100%; in [9], 102%; in assay [10] it was 103%; in assay [11], 102%; in assay [12] it was 102%; in assay [13], 84.7%. Besides, the growth was 105% in assay [14]; 101% in assay [15]; 87.3% in assay [16]; 91.3% in [17]; 101% in [18]; 103% in [19].
In the case of `O=C(/C=C/c1ccco1)c1ccc(Nc2ccnc3cc(Cl)ccc23)cc1`, the growth in [1] was 59.7%; in assay [2] it was 105%; in assay [3], 95.1%; in assay [4] it was 56.5%; in assay [5], 80.5%; in assay [6], 68.8%. For the same compound, the growth in [7] was 108%; in assay [8] it was 76.6%; in assay [9], 103%; in assay [10] it was 86.5%; in assay [11], 85.2%; in assay [12], 90.6%. Besides, the growth in assay [13] was 94.8%; in [14], 116%; in [15], 96.5%; in [16], 96%; in [17], 33.6%; in assay [18], 45.1%. For the same compound, the growth in assay [19] was 10.8%.
Take `O=C(Nc1ncc(Cc2ccccc2)s1)c1ccc2c(c1)OCCO2`: the growth in assay [1] was 7.07% (active); in assay [2], 9.1% (active); in [3] it was 35.4%; in assay [4], 14.2%; in assay [5], 27.1%; in [6], -29.7% (active). The growth in [7] was 33.6%; in [8], 10.6%; in [9], 66.3%; in [10], 34.5%; in assay [11], 32.6%; in assay [12], 34.5%. For the same compound, the growth in assay [13] was 46.6%; in assay [14], 38.8%; in assay [15], 27.3%; in assay [16], 17.2%; in assay [17] it was 2.75% (active); in [18], 13.8%. Further, the growth in [19] is 6.38% (active).
For the compound `O=C(Nc1cccc(Cl)c1)Oc1c(Cl)c(Cl)c(Cl)c(Cl)c1Cl`, the growth in assay [1] is 100%; in assay [2], 76.2%; in assay [3] it was 99.1%; in assay [4], 102%; in [5], 86.9%; in assay [6], 90.6%. Moreover, the growth in [7] was 90%; in assay [8], 95.9%; in assay [9], 109%; in assay [10], 100%; in assay [11], 78.9%; in assay [12], 97.1%. For the same compound, the growth in assay [13] was 72.1%; in assay [14], 125%; in [15], 95.6%; in assay [16], 88.2%; in [17], 78.8%; in assay [18] it was 94.4%. Also, the growth in [19] is 96%.
Regarding `O=c1[nH]c(CN2CCN(c3ccccc3)CC2)nc2c(Br)cc(Br)cc12`, the growth is 71.5% in [1]; 95.8% in assay [2]; 108% in [3]; 101% in assay [4]; 103% in [5]; 109% in [6]. Also, the growth in assay [7] is 84.4%; in [8], 99.7%; in [9], 108%; in [10] it was 91.2%; in [11], 96.3%; in [12], 110%. The growth in assay [13] is 77.8%; in assay [14], 120%; in assay [15], 101%; in [16], 99.7%; in assay [17] it was 121%; in assay [18], 88.9%. Also, in [19], the growth is 89.6%.
With `CC/C(=C(/c1ccc(Cl)cc1)c1ccc(OCCN(CC)CC)cc1)c1ccc(OC)cc1`, the growth was 16.7% in [1]; 97.2% in assay [2]; 69.5% in [3]; 33.5% in assay [4]; 33.9% in assay [5]; 46.1% in [6]. The growth is 72.8% in assay [7]; 42.3% in assay [8]; 56% in assay [9]; 89.5% in [10]; 62.2% in [11]; 67.5% in [12]. Moreover, the growth in [13] is 67.5%; in assay [14], 64.9%; in assay [15] it was 79.4%; in assay [16], 77%; in assay [17], 104%; in assay [18] it was 24.3%. Moreover, the growth in assay [19] was 19.7%.
